Bioassay records: PubChem, The Scripps Research Institute Molecular Screening Center
Only some compounds are listed: those with a hit (about 3.5% of all), similar ones and a draw of the others.
FBW7 activator: FBW7 E3 ligase activators, primary screen, biochemical, AlphaScreen, human. F-box/WD repeat-containing protein 7 (Homo sapiens), Q969H0. AlphaScreen FBW7–phospho-cyclin E peptide binding, activator screen. normalized activity (activation), % at 26.1 µM. actives 0.13% (n = 650,000). AID 1259310, 2017; in the data active = normalized activity above about 1.9%;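 note: purified mutant Fbw7 with reduced substrate affinity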
MITF inh: MITF inhibitors, primary screen, biochemical, AlphaScreen, human; Microphthalmia-associated transcription factor (Homo sapiens), O75030; AlphaScreen MITF homodimerization, bead proximity signal; inhibition, % at 2.6 µM; actives 0.91% (n = 650,000); in the data active = inhibition above about 50%;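 note: 0% = vehicle wells with protein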
GPR151 ag: activators of human GPR151, primary screen, cell-based, PathHunter beta-arrestin, luminescence; actives 1% (n = 650,000); PathHunter beta-arrestin GPR151 cells; activation, % at 11.2 µM; AID 1508602, 2020; in the data active = activation above about 4.9%;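 note: 0% = median of compound wells and 100% = cells with positive control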
Target sequence (Q8TDV0 whole entry, looked up): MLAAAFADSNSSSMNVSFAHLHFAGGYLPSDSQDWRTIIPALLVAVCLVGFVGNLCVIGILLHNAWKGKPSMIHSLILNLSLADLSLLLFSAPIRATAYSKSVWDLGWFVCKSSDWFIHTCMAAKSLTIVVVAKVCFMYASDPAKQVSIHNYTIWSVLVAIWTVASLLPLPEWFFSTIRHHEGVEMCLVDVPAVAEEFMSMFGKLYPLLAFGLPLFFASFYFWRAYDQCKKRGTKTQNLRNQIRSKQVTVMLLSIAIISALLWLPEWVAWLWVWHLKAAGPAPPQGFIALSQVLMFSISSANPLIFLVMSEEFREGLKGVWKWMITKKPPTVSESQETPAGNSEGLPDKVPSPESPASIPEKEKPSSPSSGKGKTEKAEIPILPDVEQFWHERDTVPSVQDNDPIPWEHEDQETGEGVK
TEAD-YAP inh: TEAD-YAP interaction inhibition, primary screen, TEAD-YAP interaction inhibitor project, luminescence, HEK-TIYL cells. inhibition, % at 9.12 µM. actives 1.4% (n = 640,000). AID 1259422, 2018. TEAD-Gal4/YAP UAS-luciferase luminescence; in the data active = inhibition above about 32%;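 note: 0% = median of test compound wells and 100% = reference inhibitor wells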
Active calls of the source: *.

SMILES	FBW7 activator	MITF inh	GPR151 ag	TEAD-YAP inh
CCCOC(=O)C1=C(C)NC(=O)NC1c1ccc(OCCC)cc1 (stereo not drawn)	0	-14	-1	43*
CCCCC(=O)NC(c1ccccc1Cl)c1ccc2cccnc2c1O (stereo not drawn)	-2	31	-2	87*
CCOc1ccc(S(=O)(=O)Nc2cc(C(=O)OC)ccc2C)cc1	0	1	0	55*
CCOC(=O)c1sc2nc(NC(=O)c3ccc([N+](=O)[O-])o3)sc2c1C	0	-6	-2	-2
CN(c1ccccc1)c1ccc(C2NN=C(c3ccccc3)S2)cc1 (stereo not drawn)	2.1*	-34	-2	-1
CN1C(=O)N(C)C2C1NNC(=S)N2C (stereo not drawn)	0	11	-1	61*
COc1ccc(O)c(C2NN=C(c3ccccc3)S2)c1 (stereo not drawn)	0	0	-1	42*
CCc1ccc2nc(N3CCC(C(=O)NC4CCCCC4)CC3)sc2c1	0	14	-1	70*
c1ccc2c(c1)OC[C@@H](c1nc3ccc(-c4ccncc4)cc3[nH]1)O2	0	10	0	-35
O=C(CSCc1ccc(Cc2ccc(CSCC(=O)Nc3ccccc3)cc2)cc1)Nc1ccccc1	0	11	-1	35*
Cc1cccc(C)c1OCC(=O)N/N=C/c1ccccc1O	0	13	1	51*
CCOc1ccc(N(C(C)C(=O)Nc2ccccc2C(=O)OC)S(C)(=O)=O)cc1 (stereo not drawn)	0	-10	-1	35*
COC(=O)c1ccc(NC(=O)CSc2nc3cccnc3n2Cc2ccccc2)cc1	0	-9	0	15
Cc1cc(=S)cc(C)n1CCCn1ccnc1	0	-5	0	-2
CCN(CC)c1ccc2cc(S(=O)(=O)c3ccc(F)cc3)c(=O)oc2c1	2.1*	-32	-1	-17
CS(=O)(=O)c1ccc2nc(NC(=O)/C=C/c3ccccc3Cl)sc2c1	0	7	0	1
COc1ccc(C(=O)Nc2ccncc2NC(=O)c2ccc(OC)c(OC)c2)cc1OC	0	2	0	3
Cn1c(=O)c2c(SCC(=O)Nc3ccc(Cl)c(Cl)c3)ccnc2n(C)c1=O	0	0	1	3
Cc1nc(C)n(-c2ccc(Nc3nccc(-c4cc(F)cc(-c5cnn(C)c5)c4)n3)cc2)n1	0	9	-1	-1
CS(=O)(=O)n1c(=O)oc2cc(Br)ccc21	0	13	1	-2
O=C(O)c1c[nH]c2c(Cl)c(Cl)ccc2c1=O	-1	32	1	-5
CSc1nc(-c2ccc([N+](=O)[O-])cc2)nn1C(C)=O	0	8	-1	-5
Cc1ccc(-c2nc3ccc(C(=O)NCc4ccc5c(c4)OCO5)cc3nc2-c2ccc(C)cc2)cc1	0	11	1	-11
O=C(Nc1ccc(-c2ccc(N3CCCCC3)nn2)cc1)c1cccs1	7.4*	6	0	-17
COC(=O)Nc1nc2ccc(C(=O)c3ccccc3)cc2[nH]1	1	-5	3	33*
SMILES	FBW7 activator	MITF inh	GPR151 ag	TEAD-YAP inh
CS(=O)(=O)Cc1cccc(-c2ccnc(Nc3ccc(-n4ccnn4)cc3)n2)c1	0	-9	0	41*
CCOC(=O)C1CCCCN1Cc1ccc(O)cc1 (stereo not drawn)	1	32	0	13
Cc1ccnc(NC(c2cc(C)ccc2O)c2ccc3cccnc3c2O)c1 (stereo not drawn)	0	35	0	6
CCC(C(=O)O)N1C(=O)/C(=C\c2ccc(C)o2)SC1=S (stereo not drawn)	0	62*	-1	0
CC1CCCN(c2ncnc3c(-c4ccccc4)nsc23)C1 (stereo not drawn)	0	0	1	80*
COC(=O)c1c(NC(=O)COc2ccc(Cl)c(C)c2)sc2c1CCC(C)C2 (stereo not drawn)	0	-10	0	2
Cc1noc(/C=C/C=C/c2ccccc2)c1[N+](=O)[O-]	0	34	0	-1
Oc1cccc(Nc2nc(-c3cccnc3)cs2)c1	0	9	-2	45*
CCOc1ccc(S(=O)(=O)Nc2ccc(OC)c(OC)c2)cc1	1	23	0	57*
CCCCCn1c(=O)c2sccc2n2c(CCC(=O)N3CCN(c4ccccc4)CC3)nnc12	1	16	-2	7
